This passage reports growth results from PubChem BioAssay (NCI).

The structures appear in SMILES notation. About 83,000 compounds went through this panel and 20% of them were active in at least one assay; those are over-represented in the sample as a whole.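 Assay: single dose, 48 h. Readout: percent growth (0 = no net growth; negative = cell death). Active: <10.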 Values without a mark were called inactive. Active and inactive are the calls of the source.

What all share (assay): NCI-60 one-dose screen, 48 h (100 = growth as untreated, 0 = no growth, -100 = all killed)
What all share (conditions): 10 µM unless noted

In experiment [1] the test system is NCI-H23 lung.
Experiment [2] concerns NCI-H226 lung.
In experiment [3] the test system is NCI-H322M lung.
The subject of experiment [4] is HOP-62 NSCLC.
For experiment [5], the system named is NCI-H460 lung.
Experiment [6] concerns HOP-92 NSCLC.
Experiment [7] deals with NCI-H522 lung.
Experiment [8] deals with A549/ATCC NSCLC.
For experiment [9], the system named is 786-0 renal.
In experiment [10] the test system is COLO 205 colon.

As for `CN(C)c1ccc(/C=N\Nc2cc(=O)[nH]c3ccc(Cl)cc23)cc1`, the growth in experiment [1] was 82.8%; in experiment [2], 75%; in experiment [3], 99.2%; in experiment [4] it was 91.8%; in [5], 102%; in [6], 82.2%. Besides, the growth in experiment [7] was 86.1%; in experiment [8] it was 96.6%; in experiment [9], 102%; in experiment [10], 112%.

For the compound `O=c1ccc(N=Nc2ccc([N+](=O)[O-])cc2)ccc1O`, the growth in [1] is 2.17% (active); in experiment [2] it was 16.6%; in experiment [3], 17.6%; in [4], 33%; in [5] it was 17.8%; in experiment [6], 47.5%. Also, the growth in experiment [7] was 14%; in experiment [8], 31.5%; in experiment [9], 42.3%; in [10], 16.7%.

`COc1cc(CNS(=O)(=O)c2ccc(C)cc2)ccc1OCc1cn(-c2ccccc2)nn1`: the growth in [1] was 83%; in experiment [2], 81.5%; in experiment [3] it was 92.8%; in experiment [4] it was 97%; in experiment [5], 97.1%; in experiment [6], 68.4%. Besides, the growth is 76.5% in experiment [7], 90.7% in experiment [8], 95.2% in experiment [9] and 108% in [10].

As for `COc1cc(/C=C/c2ccccc2)cc(OC)c1`, the growth is 86.6% in experiment [1]; 92% in experiment [2]; 114% in [3]; 108% in experiment [4]; 106% in experiment [5]; 69.9% in experiment [6]. In addition, the growth in [7] is 84.1%; in experiment [8] it was 95.4%; in [9] it was 97.9%; in experiment [10], 114%.

On to `O=C1c2ccccc2NC(n2sc3ccccc3c2=O)N1c1ccccc1` (stereo not given), for which the growth in [1] is 99%; in experiment [2], 93.3%; in [3] it was 91.9%; in experiment [4] it was 92.3%; in [5], 107%; in experiment [6] it was 95.2%. Moreover, the growth in [7] was 76.8%; in experiment [8], 101%; in [9], 92%; in experiment [10] it was 115%.

On to `Cc1cc(-c2cc(C)c(N)cc2C)c(C)cc1N`, for which the growth in [1] was 101%; in experiment [2], 103%; in experiment [3], 118%; in [4], 93.1%; in [5], 113%; in experiment [6], 45.9%. The growth is 86.1% in experiment [7], 107% in [8], 84.1% in experiment [9] and 99.2% in [10].

As for `BrCCCc1n(Cc2ccc3ccccc3c2)c2ccccc2[n+]1Cc1ccc2ccccc2c1`, the growth is -81.3% (active) in experiment [1]; -72.6% (active) in experiment [2]; 11.9% in experiment [3]; -65.7% (active) in experiment [4]; -88.4% (active) in [5]; -77% (active) in experiment [6]. For the same compound, the growth in experiment [7] is -52.3% (active); in [8] it was -54.1% (active); in [9], -90.7% (active); in experiment [10], -61.2% (active).

On to `COc1cc2oc(-c3ccc(O)cc3)cc(=O)c2c(O)c1-c1c(OC)cc(O)c2c(=O)cc(-c3ccc(O)cc3)oc12`, for which the growth in experiment [1] is 31.9%; in experiment [2], 70.8%; in [3] it was 28.8%; in experiment [4], 27%; in experiment [5], 11.8%; in experiment [6], 62.3%. In addition, the growth in [7] is 45.8%; in [8] it was 69.8%; in experiment [9], 48.8%; in [10], 67.5%.

With `O=C1CN(CCN2CC(=O)N(Cc3ccccc3)C(=O)C2)CC(=O)N1Cc1ccccc1`, the growth in experiment [1] was 97.7%; in [2] it was 107%; in [3], 104%; in experiment [4] it was 91.2%; in experiment [5], 100%; in experiment [6] it was 85%. Further, the growth was 98.8% in experiment [7], 102% in experiment [8], 110% in experiment [9] and 109% in experiment [10].

Turning to `CCCCCCNC(=O)Oc1ccc(/C(=C(\C)c2ccc(Cl)cc2)c2ccc(OCCN3CCCCC3)cc2)cc1`, the growth is 48.5% in experiment [1]; 91.2% in [2]; 84.9% in [3]; 68.5% in experiment [4]; 23.8% in experiment [5]; 47.6% in experiment [6]. Also, the growth is 69.1% in [7], 48.9% in experiment [8], 23.7% in [9] and -35.8% (active) in [10].

Regarding `COc1c(B(O)O)cc(C)cc1-c1nc2ccc3[nH]ncc3c2c2c1CCCC2`, the growth in [1] is 70.9%; in [2], 73.7%; in experiment [3], 106%; in experiment [4], 43%; in experiment [5], 31.4%; in experiment [6], 53.8%. Also, the growth was 37.3% in [7], 52.7% in experiment [8], 48.3% in [9] and 19.6% in [10].

Regarding `CCCCNc1nc(NN2C(=O)c3cccc4cccc(c34)C2=O)nc(-n2cnc3ccccc32)n1`, the growth in experiment [1] was 88.7%; in [2], 54.9%; in [3], 92.7%; in experiment [4], 97.4%; in experiment [5], 102%; in [6] it was 60.3%. Moreover, the growth was 89.5% in [7], 89.4% in experiment [8], 97.7% in experiment [9] and 107% in [10].

As for `CCCCCCNC(=O)Oc1ccc(/C(=C(\C)c2ccc(Cl)cc2)c2ccc(OCCN(CC)CC)cc2)cc1`, the growth is 67.1% in experiment [1]; 101% in experiment [2]; 85.7% in experiment [3]; 77.8% in experiment [4]; 26.4% in experiment [5]; 58.3% in experiment [6]. Besides, the growth is 86.4% in [7], 58.4% in experiment [8], 41.2% in [9] and 4.94% (active) in [10].

`c1ccc2cc(C[n+]3ccn(CCCCCCCCCCCCn4cc[n+](Cc5ccc6ccccc6c5)c4)c3)ccc2c1`: the growth is -80.3% (active) in experiment [1]; -42.1% (active) in [2]; -18.4% (active) in experiment [3]; -58% (active) in experiment [4]; -69.9% (active) in experiment [5]; -68.2% (active) in experiment [6]. For the same compound, the growth in [7] was -74.2% (active); in experiment [8] it was -74.2% (active); in [9], 1.28% (active); in experiment [10], -67.5% (active).
